# Measurements from ChEMBL document CHEMBL1961873, “Compounds: GSK PKIS; Assays: Nanosyn kinase panel” (2012).
# How the values were obtained:
# [1] = biological target: Sphingosine kinase 1 (Homo sapiens) (UniProt Q9NYA1); details: at 1 µM;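 also: mean SPHK1 inhibition value reported from the GSK PKIS kinase panel screen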
# [2] = biological target: T1, Sphingosine kinase 2 (Homo sapiens) (UniProt Q9NRA0); details: at 0.1 µM
# T1 sequence (whole entry): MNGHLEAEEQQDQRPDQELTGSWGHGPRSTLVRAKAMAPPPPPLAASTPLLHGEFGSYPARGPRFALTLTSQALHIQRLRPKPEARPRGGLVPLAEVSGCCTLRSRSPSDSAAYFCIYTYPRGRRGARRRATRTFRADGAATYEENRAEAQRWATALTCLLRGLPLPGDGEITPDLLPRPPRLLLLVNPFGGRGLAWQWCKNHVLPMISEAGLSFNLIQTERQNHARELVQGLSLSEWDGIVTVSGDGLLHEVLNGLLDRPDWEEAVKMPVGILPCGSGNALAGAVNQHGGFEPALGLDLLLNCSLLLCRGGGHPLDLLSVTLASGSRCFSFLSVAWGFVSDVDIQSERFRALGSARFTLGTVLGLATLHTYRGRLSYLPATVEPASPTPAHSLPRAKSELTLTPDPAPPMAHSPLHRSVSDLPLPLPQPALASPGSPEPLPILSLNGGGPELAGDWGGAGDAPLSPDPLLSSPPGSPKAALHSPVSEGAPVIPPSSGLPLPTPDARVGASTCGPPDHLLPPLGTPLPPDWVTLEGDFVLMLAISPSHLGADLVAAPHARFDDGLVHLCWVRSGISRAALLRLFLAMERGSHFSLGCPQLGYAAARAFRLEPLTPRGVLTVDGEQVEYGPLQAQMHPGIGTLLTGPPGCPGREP
# [3] = biological target: T1, Sphingosine kinase 2 (Homo sapiens); details: at 1 µM
# [4] = biological target: Casein kinase II subunit alpha (Homo sapiens) (UniProt P68400); details: at 0.1 µM
# [5] = biological target: Casein kinase II subunit alpha (Homo sapiens) (UniProt P68400); details: at 1 µM
# [6] = biological target: T2, Inhibitor of nuclear factor kappa-B kinase subunit alpha (Homo sapiens) (UniProt O15111); details: at 0.1 µM
# T2 sequence (whole entry): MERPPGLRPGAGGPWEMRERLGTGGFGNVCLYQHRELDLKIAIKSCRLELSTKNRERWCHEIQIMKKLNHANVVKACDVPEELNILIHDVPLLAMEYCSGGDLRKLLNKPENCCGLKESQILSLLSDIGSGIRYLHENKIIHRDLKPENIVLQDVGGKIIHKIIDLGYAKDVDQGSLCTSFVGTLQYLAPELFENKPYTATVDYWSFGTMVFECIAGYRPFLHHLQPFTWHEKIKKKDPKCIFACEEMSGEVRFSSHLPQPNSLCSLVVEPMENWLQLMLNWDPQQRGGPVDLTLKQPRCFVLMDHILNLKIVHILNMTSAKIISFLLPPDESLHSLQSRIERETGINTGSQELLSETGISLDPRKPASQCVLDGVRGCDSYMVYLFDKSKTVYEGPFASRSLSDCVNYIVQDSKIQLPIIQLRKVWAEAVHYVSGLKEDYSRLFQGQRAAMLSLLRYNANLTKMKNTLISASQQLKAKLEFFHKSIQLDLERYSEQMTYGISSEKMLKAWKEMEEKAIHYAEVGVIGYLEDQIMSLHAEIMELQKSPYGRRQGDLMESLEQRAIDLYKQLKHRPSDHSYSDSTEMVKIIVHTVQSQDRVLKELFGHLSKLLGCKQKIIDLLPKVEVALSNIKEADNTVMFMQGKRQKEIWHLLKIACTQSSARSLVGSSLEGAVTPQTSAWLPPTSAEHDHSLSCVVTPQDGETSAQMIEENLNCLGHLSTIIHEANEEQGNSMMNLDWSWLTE
# [7] = biological target: T2, Inhibitor of nuclear factor kappa-B kinase subunit alpha (Homo sapiens); details: at 1 µM
# [8] = biological target: T3, Inhibitor of nuclear factor kappa-B kinase subunit beta (Homo sapiens) (UniProt O14920); details: at 0.1 µM
# T3 sequence (whole entry): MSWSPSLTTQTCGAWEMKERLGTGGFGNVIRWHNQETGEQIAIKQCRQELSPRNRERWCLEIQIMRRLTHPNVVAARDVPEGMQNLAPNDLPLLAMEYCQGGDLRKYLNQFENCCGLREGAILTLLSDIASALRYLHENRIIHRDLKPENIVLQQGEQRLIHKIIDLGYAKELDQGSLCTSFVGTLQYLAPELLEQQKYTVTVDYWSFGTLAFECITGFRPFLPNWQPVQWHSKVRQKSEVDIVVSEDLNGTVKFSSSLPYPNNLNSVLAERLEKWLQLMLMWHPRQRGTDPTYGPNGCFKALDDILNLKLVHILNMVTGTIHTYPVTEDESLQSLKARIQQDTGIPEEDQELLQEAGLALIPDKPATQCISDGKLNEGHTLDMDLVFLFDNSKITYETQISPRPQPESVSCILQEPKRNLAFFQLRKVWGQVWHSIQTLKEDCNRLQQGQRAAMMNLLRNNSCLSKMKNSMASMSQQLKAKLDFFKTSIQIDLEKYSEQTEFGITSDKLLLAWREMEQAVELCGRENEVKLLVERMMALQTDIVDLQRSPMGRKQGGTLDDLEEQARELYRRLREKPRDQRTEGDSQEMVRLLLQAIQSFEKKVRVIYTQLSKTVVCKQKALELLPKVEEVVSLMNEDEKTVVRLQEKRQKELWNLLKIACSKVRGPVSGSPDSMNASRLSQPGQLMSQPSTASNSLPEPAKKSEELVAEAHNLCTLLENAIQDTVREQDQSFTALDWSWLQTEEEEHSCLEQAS
# [9] = biological target: T3, Inhibitor of nuclear factor kappa-B kinase subunit beta (Homo sapiens); details: at 1 µM
# [10] = biological target: T4, Inhibitor of nuclear factor kappa-B kinase subunit epsilon (Homo sapiens) (UniProt Q14164); details: at 0.1 µM;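 also: mean inhibition of IKKε reported, from the GSK PKIS dataset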
# T4 sequence (whole entry): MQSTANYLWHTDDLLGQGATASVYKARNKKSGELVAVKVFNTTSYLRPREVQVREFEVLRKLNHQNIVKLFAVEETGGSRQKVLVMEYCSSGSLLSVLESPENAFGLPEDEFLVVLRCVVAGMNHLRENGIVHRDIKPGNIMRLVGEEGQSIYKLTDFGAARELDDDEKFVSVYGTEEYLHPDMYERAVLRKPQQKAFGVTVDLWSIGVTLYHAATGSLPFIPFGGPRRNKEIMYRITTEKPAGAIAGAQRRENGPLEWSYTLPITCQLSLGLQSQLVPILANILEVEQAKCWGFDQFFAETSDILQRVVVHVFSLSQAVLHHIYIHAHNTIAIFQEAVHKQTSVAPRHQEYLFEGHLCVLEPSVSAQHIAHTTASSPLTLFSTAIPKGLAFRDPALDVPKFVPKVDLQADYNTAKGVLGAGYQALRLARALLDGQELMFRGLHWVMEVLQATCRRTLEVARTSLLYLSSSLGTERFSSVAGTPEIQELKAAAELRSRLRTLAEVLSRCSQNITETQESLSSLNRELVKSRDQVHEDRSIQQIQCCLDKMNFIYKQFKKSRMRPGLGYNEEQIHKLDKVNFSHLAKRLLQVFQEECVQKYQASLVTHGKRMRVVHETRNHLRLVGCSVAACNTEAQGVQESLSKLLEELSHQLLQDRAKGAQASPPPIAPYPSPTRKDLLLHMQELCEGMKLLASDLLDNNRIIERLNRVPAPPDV
# Casein kinase II subunit alpha (Homo sapiens), sequence (P68400 whole entry, looked up): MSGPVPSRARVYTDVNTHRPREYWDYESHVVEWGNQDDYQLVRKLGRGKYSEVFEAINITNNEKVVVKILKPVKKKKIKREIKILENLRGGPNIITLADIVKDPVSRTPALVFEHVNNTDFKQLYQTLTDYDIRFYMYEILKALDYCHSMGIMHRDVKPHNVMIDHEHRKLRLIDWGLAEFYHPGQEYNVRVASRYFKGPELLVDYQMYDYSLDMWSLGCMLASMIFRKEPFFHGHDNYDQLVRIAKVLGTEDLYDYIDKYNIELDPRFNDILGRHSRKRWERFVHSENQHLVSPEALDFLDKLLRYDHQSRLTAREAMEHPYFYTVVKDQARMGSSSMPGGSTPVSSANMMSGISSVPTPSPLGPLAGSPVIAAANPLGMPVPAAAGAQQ
# Sphingosine kinase 1 (Homo sapiens), sequence (Q9NYA1 whole entry): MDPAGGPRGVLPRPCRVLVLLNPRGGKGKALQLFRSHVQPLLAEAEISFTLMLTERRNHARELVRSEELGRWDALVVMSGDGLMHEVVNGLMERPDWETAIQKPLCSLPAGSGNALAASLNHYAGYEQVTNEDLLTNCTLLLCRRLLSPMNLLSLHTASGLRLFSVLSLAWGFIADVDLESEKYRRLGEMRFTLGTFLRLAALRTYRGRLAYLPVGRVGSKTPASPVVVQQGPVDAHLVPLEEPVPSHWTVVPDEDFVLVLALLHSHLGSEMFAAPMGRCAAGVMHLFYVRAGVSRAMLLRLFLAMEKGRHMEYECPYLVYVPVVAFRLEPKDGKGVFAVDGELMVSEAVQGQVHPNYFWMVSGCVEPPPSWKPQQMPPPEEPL
compound,measurement,setting,value
CN(c1ccc(NC(=O)Nc2ccc(OC(F)(F)F)cc2)cc1)c1ccnc(Nc2cccc(S(N)(=O)=O)c2)n1,inhibition,[1],0.54%
same,inhibition,[2],-0.4%
same,inhibition,[3],1.23%
same,inhibition,[4],2.7%
same,inhibition,[5],1.68%
same,inhibition,[6],8.41%
same,inhibition,[7],3.54%
same,inhibition,[8],3.29%
same,inhibition,[9],2.85%
same,inhibition,[10],5.07%
